# Results reported in article PMC12670160, “A drug-repurposing screen of FDA- and EMA-approved drugs identifies two NF-κB inhibitors active against eumycetoma” (Journal of Antimicrobial Chemotherapy, 2025).
# Where a name gives a salt, the structure may show the parent alone. The whole screen tested about 5,300 compounds, of which about 130 (2.5%) showed an effect of 50% or more. The entries come from a sample that favours strong results as a whole.
# Tested on: M. mycetomatis strain mm55
# Settings: primary screen, metabolic activity vs growth control; 96 h, 2 µM; inhibitor
row,Compound,% viability
1,"C[C@@H]1CC2C3CCC4=CC(=O)C=C[C@]4(C)[C@@]3(F)[C@@H](O)C[C@]2(C)[C@@]1(O)C(=O)CO (stereo partly drawn) [ONC0000416, dexamethasone]",62.67%
2,"Fc1ccc(-c2nc(-c3c(F)cccc3F)[nH]c2-c2ccncc2)cc1 [ONC0000887, ta01]",46.48%
3,"CC(C)[C@@H]1CC[C@@H](C)C[C@@H]1P(=O)(c1ccccc1)c1ccccc1 [ONC0003951, dpo1]",47.19%
4,"CCCCCC(O)c1cccc(OCc2ccc3ccccc3n2)c1 (stereo not drawn) [ONC0005481, rev5901 l655238]",92.78%
5,"CS(=O)(=O)c1ccc(-c2cn3ccccc3n2)cc1 [ONC0002352, zolimidine]",42.05%
6,"COc1ccc(CCCOC(Cn2ccnc2)c2ccc(OC)cc2)cc1 (stereo not drawn) [ONC0000065, skf96365]",143.6%
7,"O=C1NC(=O)/C(=C\c2cccc(C(F)(F)F)c2)S1 [ONC0004444, smi4a]",130.7%
8,C[C@@H](c1nc(-c2ccc(C#N)cc2)cs1)[C@](O)(Cn1cncn1)c1cc(F)ccc1F [Isavuconazole],3.591%
9,"[2H]C([2H])([2H])C(O)(CCO[C@@H](C)[C@H]1CC[C@H]2/C(=C/C=C3/C[C@@H](O)C[C@H](O)C3=C)CCC[C@]12C)C([2H])([2H])[2H] [ONC0001868, maxacalcitol]",112.3%
10,"CS(=O)(=O)c1ccc(C2=C(c3ccccc3)C(=O)OC2)cc1 [ONC0001095, rofecoxib]",82.56%
11,"O=C(Nc1cc(C(F)(F)F)cc(C(F)(F)F)c1)c1cnc(Cl)nc1C(F)(F)F [ONC0001396, sp100030]",126.3%
12,"Cc1nc2ccc(CN(C)c3ccc(C(=O)N[C@@H](CCC(=O)O)C(=O)O)s3)cc2c(=O)[nH]1 [ONC0004884, raltitrexed tomudex]",134.6%
13,"N#CC(c1ccccc1)(c1ccccc1)c1ccccc1Cl [ONC0000177, tram39]",89.73%
14,"CCOc1cc(C(C)(C)C)ccc1C1=NC(C)(c2ccc(Cl)cc2)C(C)(c2ccc(Cl)cc2)N1C(=O)N1CCN(CCCS(C)(=O)=O)CC1 (stereo not drawn) [ONC0004446, rg7112 ro5045337]",112.9%
15,"CCCN1CCC[C@H](c2cccc(O)c2)C1 [ONC0002744, r33hydroxyphenylnpropylpiperidine hydrochloride]",58.06%
16,"O=C(c1ccc(Cl)cc1)N(Cc1ccccc1)C1CCCCC1 [ONC0001245, fpszm1]",58.23%
17,"CCOC(=O)c1ccc(NC2CCCCC2)c(N)c1 [ONC0000320, ferrostatin1]",39.11%
18,"C[C@@]1(c2nc3c(C(N)=O)cccc3[nH]2)CCCN1 [ONC0004676, abt888 veliparib]",121%
19,"C[S+]([O-])CCCCN=C=S (stereo not drawn) [ONC0003262, sulforaphane]",49.62%
20,"O=C(O)c1ccccc1Nc1cccc(OCc2ccc3ccccc3n2)c1 [ONC0001414, sr2640]",39.31%

row,Compound,% viability
1,"CC(C)(C)c1ccc(C(=O)Nc2cn3cc(-n4ccnc4)ccc3n2)cc1 [ONC0000079, tcask10]",88.09%
2,"O=C1c2ccccc2-c2c(NCCc3ccccc3)c(=O)[nH]c3cccc1c23 [ONC0001816, brd7389]",84.69%
3,"O=C(C[C@H]1NCCC[C@@H]1O)Cn1cnc2cc(Br)c(Cl)cc2c1=O (racemic) [ONC0004939, halofuginone]",90.07%
4,"CCNC(=O)N1CCN(CCCC(c2ccc(F)cc2)c2ccc(F)cc2)CC1 [ONC0003498, amperozidehcl]",32.95%
5,"C[N+]1([O-])C2CCC1CC(OC(=O)C(CO)c1ccccc1)C2 (stereo not drawn) [ONC0004212, atropine oxide]",82.92%
6,"COc1nc(C)nc(Cl)c1N=C1NCCN1 [ONC0003528, moxonidine]",108%
7,"O[C@H](CNC[C@@H](O)[C@H]1CCc2cc(F)ccc2O1)[C@@H]1CCc2cc(F)ccc2O1 [ONC0004039, nebivolol hydrochloride]",98.08%
8,"C[C@@H]1CCCN1CCc1cc2cc(-c3ccc(C#N)cc3)ccc2o1 [ONC0003444, abt 239 tartrate]",49.56%
9,"CCCN1CCO[C@@H]2c3cc(O)ccc3OC[C@H]21 [ONC0000309, pd128907]",42.57%
10,"Cc1ccc(-c2ccc(C)cn2)nc1 [ONC0002143, abametapir]",65.91%
11,"Cc1ccc(-c2ncccn2)c(C(=O)N2C[C@H](COc3ccc(F)cn3)CC[C@H]2C)c1 [ONC0005570, filorexant]",73.84%
12,"CN(C)CC/C=C1/c2ccccc2COc2ccc(CC(=O)O)cc21 [ONC0004990, olopatadine hydrochloride opatanol]",101%
13,"Cc1cc(C)c(NC(=O)N(Cc2ccc3c(c2)Cc2ccccc2-3)C2CCCCCC2)c(C)c1 [ONC0000194, ym750]",45.17%
14,"C/C=C/C1=C(C(=O)O)N2C(=O)[C@@H](NC(=O)[C@H](N)c3ccc(O)cc3)[C@H]2SC1 [ONC0004213, cefprozil]",75.17%
15,"CC[C@@]1(C2O[C@@H](C3O[C@@](O)(CO)[C@H](C)C[C@@H]3C)C[C@@H]2C)CC[C@H]([C@]2(C)CC[C@]3(C[C@H](O)[C@@H](C)[C@@H]([C@@H](C)[C@@H](OC)[C@H](C)C(=O)O)O3)O2)O1 (stereo partly drawn) [ONC0004087, monensin sodium]",133.1%
16,N#C/C(=C1/SC[C@@H](c2ccc(Cl)cc2Cl)S1)n1ccnc1 [Luliconazole],0.7126%
17,"C[C@]12C=CC(=O)C=C1CCC1C2[C@@H](O)C[C@@]2(C)C1CC[C@]2(O)C(=O)COP(=O)(O)O (stereo partly drawn) [ONC0004116, prednisolone sodium phosphate]",116.3%
18,"O=C(O[C@@H]1C[C@@H]2C[C@@H]3C[C@H](C1)N2CC3=O)c1c[nH]c2ccccc12 [ONC0005492, dolasetron]",77.8%
19,"COC(=O)Nc1nc2ccc([S+]([O-])c3ccccc3)cc2[nH]1 (stereo not drawn) [ONC0004180, oxfendazole]",72.44%
20,"CN/C(=N/CCSCc1nc[nH]c1C)NC#N [ONC0000657, cimetidine]",137.7%

row,Compound,% viability
1,"CN1C(=O)C(Cc2c[nH]c3ccccc23)NC1=S (stereo not drawn) [ONC0003684, necrostatin1]",40.84%
2,"O=C(O)C=C1NN(Cc2nc3cc(C(F)(F)F)ccc3s2)C(=O)c2ccccc21 [ONC0005526, zopolrestat]",123.5%
3,"CCCCC(F)(F)C(=O)CC[C@H]1[C@H](O)CC(=O)[C@@H]1CCCCCCC(=O)O [ONC0004918, lubiprostone]",115.4%
4,"Cc1nc2cc(-n3ncc(C(=O)c4cc5ccccc5[nH]4)c3N)ccc2[nH]1 [ONC0004455, ch5183284 debio1347]",110.2%
5,"Nc1ccc(O)c(C(=O)O)c1 [ONC0002803, mesalamine lialda]",82.25%
6,"N[C@@H](CC(=O)O)C(=O)O [ONC0005584, lasparticacid]",67.27%
7,"C=C[C@H]1C[N@@]2CC[C@H]1C[C@H]2[C@H](O)c1ccnc2ccc(OC)cc12 [ONC0003402, quinine]",78.04%
8,"CC(C)[C@@H]1CC[C@@H](C)C[C@H]1O [ONC0003141, levomenthol]",69.71%
9,"C[C@@H](O)[C@H]1C(=O)N2C(C(=O)[O-])=C([C@H]3CCCO3)S[C@H]12.C[C@@H](O)[C@H]1C(=O)N2C(C(=O)[O-])=C([C@H]3CCCO3)S[C@H]12.O.O.O.O.O.[Na+].[Na+] [ONC0000335, faropenem sodium hemipentahydrate]",95.52%
10,"Clc1ccc(C(Cn2ccnc2)OCc2csc3c(Cl)cccc23)c(Cl)c1 (stereo not drawn) [ONC0005215, sertaconazole nitrate]",82%
11,"Oc1ccc(C2(c3ccccc3F)CCC(F)(F)CC2)cc1 [ONC0000174, ac186]",93.25%
12,"C[C@H]1CC2C([C@@H](O)C[C@@]3(C)C2CC[C@]3(O)C(=O)COC(=O)CCC(=O)O)[C@@]2(C)C=CC(=O)C=C12 (stereo partly drawn) [ONC0003156, methylprednisolone sodium succinate]",82.41%
13,"N[C@@H](CN1C=CC(=O)C(=O)C1)C(=O)O [ONC0002117, lmimosine]",76.12%
14,"CCNCCS(=O)(=O)NC[C@@]1(c2ccccc2)SC(NC(=O)C(C)(C)C)=NN1C(=O)C(C)(C)C [ONC0000804, litronesib]",77.28%
15,"C#C[C@]1(O)CC[C@H]2[C@@H]3CCC4=CC(=NO)CC[C@@H]4[C@H]3CC[C@@]21CC (mixture of isomers) [ONC0000953, norgestimate metabolite norelgestromin]",67.65%
16,"FC(F)(F)c1ccccc1-n1ccnc1 [ONC0000025, trim]",101%
17,"CCOC(=O)Nc1ccc(NCc2ccc(F)cc2)nc1N.O=C(O)/C=C\C(=O)O [ONC0001304, flupirtine maleate]",68.53%
18,"C[C@@H]1NC(C)(C)CO[C@@]1(O)c1cccc(Cl)c1 [ONC0001157, radafaxine hydrochloride]",85.48%
19,"O[C@H]([C@H](O)[C@@H]1CO1)[C@H]1CO1 [ONC0001201, val083]",107%
20,O=C(Nc1ccc([N+](=O)[O-])cc1Cl)c1cc(Cl)ccc1O [niclosamide],70.84%
